# Experimental data taken from PMC5540273 (PLoS ONE, 2017).
# What was measured:
# Settings in all cases: concentration: 1 μM, replicates: in singlicate; n = 1
# EPHA2 = test system: EPHA2
# EPHA3 = test system: EPHA3
# EPHA4 = test system: EPHA4
# EPHA5 = test system: EPHA5
# EPHA6 = test system: EPHA6
# EPHA7 = test system: EPHA7
# EPHA8 = test system: EPHA8
# EPHB1 = test system: EPHB1
# EPHB2 = test system: EPHB2
# EPHB3 = test system: EPHB3
# 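Further: KINOMEscan kinase panel screen.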
SMILES,%Inh (EPHA2) [%],%Inh (EPHA3) [%],%Inh (EPHA4) [%],%Inh (EPHA5) [%],%Inh (EPHA6) [%],%Inh (EPHA7) [%],%Inh (EPHA8) [%],%Inh (EPHB1) [%],%Inh (EPHB2) [%],%Inh (EPHB3) [%]
CCn1c(-c2ccccc2)nc2cnccc21 [SB-733416],10,0,24,10,29,7,5,7,15,26
Cc1c(Cn2c3ccccc3n3c(=O)cc(N4CCOCC4)nc23)cccc1C(F)(F)F [GSK2306394],0,0,0,0,0,7,13,22,0,0
Cc1c(Cn2c(C)c(C)n3c(=O)cc(N4CCOCC4)nc23)cccc1C(F)(F)F [GSK2328680],17,0,1,0,0,4,7,0,0,2
CS(=O)(=O)CCNCc1nc(-c2ccc3ncnc(Nc4ccc5c(cnn5Cc5ccccc5)c4)c3c2)cs1.Cl.Cl [GW569716],0,0,6,8,7,4,11,0,0,13
COc1ccc(Nc2nccc(N3CCC(NC(=O)c4cc5ccccc5s4)C3)n2)cc1 (stereo not shown) [GSK1379738],0,0,8,0,1,7,13,20,12,11
COc1cc2ncnc(Nc3cccc(Br)c3)c2cc1OC.Cl [GI230329],13,33,0,0,41,7,12,20,9,1
CC(=O)c1c(C)c2cnc(Nc3ccn(C)n3)nc2n(C2CCCC2)c1=O,0,0,0,0,0,0,0,0,15,0
COc1cccc(NC(=O)Nc2ccc(C)c(-c3ccc(C(=O)Nc4ccncc4)cc3)c2)c1 [GSK1398474],1,5,15,2,13,13,25,10,4,18
Cc1ccc(NC(=O)Nc2ccccc2F)cc1-c1ccc(C(=O)Nc2ccncc2)cc1 [GSK1398477],31,17,40,14,31,19,52,27,12,22
COc1ccc(-c2coc3ccc(-c4nnc(C)o4)cc23)cc1,8,17,33,0,26,0,0,0,12,31
CC(C)c1cc(-c2ccc3c(N)n[nH]c3c2)nc(N)n1 [GSK2250882],17,11,16,0,17,3,8,17,0,29
CCc1ccc(-c2ccc3c(c2)-c2n[nH]cc2S(=O)(=O)N3C)cc1,2,0,0,5,0,0,0,0,10,0
CC(=O)c1c(C)c2cnc(Nc3ccc(N4CCNCC4)cn3)nc2n(C2CCCC2)c1=O,16,0,0,0,0,0,0,0,0,3
Cn1cnc2c(N)ncnc21 [SKF-97623],0,0,0,9,0,0,0,0,0,0
COC(=O)C(Cc1ccccc1)NC(=O)NC1CCN(c2ccnc(Nc3ccc(F)cc3)n2)C1 (stereo not shown) [GSK1379714],38,4,1,0,0,2,5,0,11,0
O=c1cc(N2CCOCC2)nc2n(Cc3cccc(Cl)c3Cl)c3ccccc3n12 [GSK2299009],8,5,14,1,6,19,25,26,61,20

SMILES,%Inh (EPHA2) [%],%Inh (EPHA3) [%],%Inh (EPHA4) [%],%Inh (EPHA5) [%],%Inh (EPHA6) [%],%Inh (EPHA7) [%],%Inh (EPHA8) [%],%Inh (EPHB1) [%],%Inh (EPHB2) [%],%Inh (EPHB3) [%]
Cc1cccc2c(-c3ccncn3)c(-c3ccc(F)cc3)nn12 [GW515532],0,0,2,0,21,0,13,1,0,2
Cc1ccccc1-c1cc(-c2c[nH]nc2-c2ccccn2)ccn1 [GW680061],10,0,11,0,11,14,22,0,15,9
O=C1NC(=O)C(c2ccc(Cl)cc2)=C1Nc1cccc(Cl)c1 [SB-317651],8,0,0,1,0,0,0,0,20,0
Nc1cccc(-c2ccc3c(N)n[nH]c3c2)n1 [GSK2192730],0,4,5,0,0,8,8,9,0,1
CS(=O)(=O)CCNCc1nc(-c2ccc3ncnc(Nc4ccc(OCc5ccccc5)c(Cl)c4)c3c2)cs1.Cl [GW582764],10,0,0,0,7,0,8,0,0,11
COc1ccc(Nc2nccc(N3CCC(NC(=O)C(C)c4ccc(Cl)cc4)C3)n2)cc1 (stereo not shown) [GSK1379735],25,9,14,0,11,18,17,13,0,9
COc1ccc(Nc2nccc(NCCNC(=O)Nc3cc(C)ccc3C)n2)cc1 [GSK1379899],0,0,17,0,14,3,6,16,0,17
Cl.Cl.Cl.N#Cc1ccc(CCNc2nccc(-c3cccc(CN4CCNCC4)c3)n2)cc1 [GSK2137462],8,14,13,0,3,9,14,18,0,15
CNc1cc(-c2ccc3c(N)n[nH]c3c2)nc(N)n1 [GSK2224810],0,27,0,0,0,0,0,23,0,4
NS(=O)(=O)c1cccc(N/C=C2\C(=O)Nc3ccc(S(=O)(=O)Cc4c(Cl)cccc4Cl)cc32)c1 [GSK398099],0,12,12,0,3,8,31,17,14,6
Nc1nccc(-c2c(-c3ccc(F)cc3)ncn2C2CCN(Cc3ccccc3)CC2)n1 [SB-219980],0,0,4,21,24,0,1,9,0,20
Cc1ccc(NC(=O)Nc2ccc(Cl)c(C(F)(F)F)c2)cc1-c1ccc(C(=O)Nc2ccncc2)cc1 [GSK1398470],17,19,7,7,20,15,26,23,17,19
Cc1ccccc1Cn1ccn2c(=O)cc(N3CCOCC3)nc12 [GSK2269905],4,0,19,0,14,0,11,10,0,20
Cc1cnc(N)c(/C=C/c2cncc(C(=O)NCCc3ccc(Cl)cc3Cl)c2)c1.Cl [GSK190937],8,16,6,0,0,6,10,5,0,6
CNc1nc(-c2ccc3c(N)n[nH]c3c2)cc(N2C[C@@H](C(=O)NC3CCCCC3)OC[C@H]2C)n1 [GSK2375584],0,0,8,0,1,8,13,7,0,11
